PLK1 PBD inh: inhibitors of human PLK1 polo-box domain binding. Plk1 PBD binding of FITC phosphopeptide, fluorescence polarization. 2.8% of 360,000 active. P53350. Potency, µM, inactives show max response, negative = inhibition, hits mostly inhibitors; note: potency is the fitted concentration of half-maximal effect; series mostly up to about 57 µM; % is set by controls: 0 for no effect and ±100 for the full control effect; nearly all actives have a fitted effect of over 65% in size
hERG WT inh: inhibitors of human wildtype KCNH2 potassium channel. Q12809. U2OS, BacMam KCNH2, thallium flux FluxOr; hits give low values. activity change, % at 1.84 µM. 0.37% of 340,000 active. AID 720551;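 active = maximum activity change below -70%; inconclusive = maximum activity change between -70% and -50%; inactive = maximum activity change above -50%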; note: % is set by controls: 0 for no effect and ±100 for the full control effect
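U2OS cells were transduced with wild-type KCNH2 virus (2.03 x 10^8 / mL) for 4 h at room temperature, then cultured overnight at 37 C. Thallium flux was read with FluxOr dye. Rate constants were normalized to DMSO controls.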
KCNH2 3.1 inh: KCNH2 3.1 (human) potassium channel inhibition; 0.95% of 340,000 active; AID 720553; activity change, % (tested at about 1.8 µM); U2OS KCNH2 3.1, thallium flux FluxOr; hits give low values;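 active = maximum activity change below -70%; inconclusive = maximum activity change from -70% to -50%; inactive = maximum activity change above -50%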;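 note: thallium influx rate constant from kinetic fluorescence after stimulation buffer; % is set by controls: 0 for no effect and ±100 for the full control effect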
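Kinetic fluorescence (2 min after stimulation buffer) measures Tl+ influx through KCNH2 3.1 expressed by viral transduction in U2OS cells; the rate constant is normalized against DMSO controls serving as positive and negative references.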
CBFb RUNX1 block: inhibitors of human CBF-beta and RUNX1 interaction. Potency, µM (titrated, usually from 59.8 µM), without a hit: at the highest dose activity, negative = inhibition, hits mostly inhibitors. AlphaScreen CBFb-His/RUNX1-biotin binding, biochemical. Q01196+Q13951. AID 1477. 230,000 tested, under 10 active; note: % of control where 0% means no effect
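Interaction loss through any mechanism counts as activity. Pre-formed complex of His-CBF-beta and biotin-RUNX1 (30 nM apiece) is incubated with compound 15 min, then with 50 ng nickel and 50 ng streptavidin beads for 90 min before AlphaScreen detection.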
MBNL1 CUG block: blocks human MBNL1 binding to CUG repeat RNA; Q9NR56; TR-FRET MBNL1-His/biotin-(CUG)12 binding, 665/545 ratio; Potency, µM (series often up to 57.5 µM), for inactives: at the highest dose activity change, negative = inhibition, usual class: inhibitors; 0.036% of 280,000 active; active = well fitted inhibition curve with a large enough effect in the signal ratio, with a control signal flat, not every such curve was filed as active; inconclusive = small, poorly fitted or top-dose-only effect, or effect the other way, or a change in a side signal; inactive = no such curve, though single readings can be large or run the other way; the % refers to the signal ratio; note: potency is the fitted concentration of half-maximal effect; % is set by controls: 0 for no effect and ±100 for the full control effect
Target sequence (Q9NR56 whole entry, looked up): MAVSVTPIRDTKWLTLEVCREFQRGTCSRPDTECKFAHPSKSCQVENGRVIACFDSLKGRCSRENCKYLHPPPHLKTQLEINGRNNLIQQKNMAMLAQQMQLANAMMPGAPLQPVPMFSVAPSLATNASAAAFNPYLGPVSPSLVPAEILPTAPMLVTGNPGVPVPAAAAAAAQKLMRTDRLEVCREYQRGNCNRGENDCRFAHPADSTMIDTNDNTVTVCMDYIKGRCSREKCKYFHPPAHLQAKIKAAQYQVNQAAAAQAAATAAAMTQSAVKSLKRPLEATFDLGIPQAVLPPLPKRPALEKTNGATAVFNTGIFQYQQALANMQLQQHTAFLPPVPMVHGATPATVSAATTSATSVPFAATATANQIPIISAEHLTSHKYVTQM
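TR-FRET readout: Ex 340 nm, 665/545 nm emission ratio, normalized to buffer-only (basal) and MBNL1-(CUG)12 controls. Complex of MBNL1-His with Biotin-(CUG)12, compounds 92 nM–58 uM, incubated 60 min at room temperature.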
VDR inhibitor: blocks the human vitamin D receptor; P11473; VDR-SRC2-3 peptide fluorescence polarization, 2 h; Potency, µM, without a hit: max response, negative = inhibition, actives largely listed as inhibitors; 0.93% of 400,000 active; AID 504847; note: potency is the fitted concentration of half-maximal effect; % is set by controls: 0 for no effect and ±100 for the full control effect
Target sequence (P11473 whole entry, looked up): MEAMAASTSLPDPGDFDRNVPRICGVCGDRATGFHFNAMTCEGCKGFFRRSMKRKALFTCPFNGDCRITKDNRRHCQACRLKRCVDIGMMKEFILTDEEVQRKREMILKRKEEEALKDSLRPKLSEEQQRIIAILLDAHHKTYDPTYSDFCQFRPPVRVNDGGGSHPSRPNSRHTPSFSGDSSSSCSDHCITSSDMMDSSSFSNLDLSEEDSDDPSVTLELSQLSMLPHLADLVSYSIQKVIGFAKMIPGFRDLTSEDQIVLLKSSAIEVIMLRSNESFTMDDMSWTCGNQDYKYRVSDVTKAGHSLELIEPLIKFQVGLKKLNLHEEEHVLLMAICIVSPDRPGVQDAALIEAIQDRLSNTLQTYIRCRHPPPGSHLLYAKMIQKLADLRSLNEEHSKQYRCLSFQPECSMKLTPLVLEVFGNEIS
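Fluorescence polarization assay of small-molecule disruption of VDR binding to coregulator peptide SRC2-3. Compounds and controls pin-transferred, then read after 2 h incubation at ambient room temperature.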
An asterisk follows results filed as active; ? = inconclusive; . = not tested or not shown; [ ] = another dose, or the depositor's remark. Shown are actives, neighbours in structure and some others; about 3.8% of the full set was active somewhere. Unless noted, calls come from the whole dose curve; as a rule, active = well fitted curve in the direction sought with a large enough effect; inconclusive = small, poorly fitted or top-dose-only effect, or another doubt; inactive = no such curve, though single readings can be large; an effect the other way counts as inactive or inconclusive.

SMILES	PLK1 PBD inh	hERG WT inh	KCNH2 3.1 inh	CBFb RUNX1 block	MBNL1 CUG block	VDR inhibitor
COc1ccc(CC(=O)N2CCN(C(=O)Cc3ccc(OC)cc3)CC2)cc1	?	-0.2	-13.4	6.9%	1.7%	-8.4%
O=C(c1ccccc1)N1N=C(c2ccccc2)CC1c1ccccc1O (stereo unspecified)	3.36µM*	-16.1	-0.3	0.6%	-5.9%	?
CCOC(=O)c1nn(-c2ccccc2)c(=O)cc1SC(C)CC (stereo unspecified)	-7.6%	24.6	34.7	4.8%	?	18.2%
COc1ccc(-c2noc(CSc3nnc(-c4ccncc4)n3-c3ccc(C)c(C)c3)n2)cc1	.	.	.	.	.	11.4%
COc1ccccc1C(=O)Nc1ccnn1C1CCN(CCCc2ccccc2)CC1	-15.2%	-104.8*	-102.5*	.	2.6%	11.6%
COc1ccccc1NC(=O)CCC(=O)c1ccc(-c2ccccc2)cc1	29.9µM*	2.0	3.2	24.9%	.	?
O=C(Nc1cc(C(F)(F)F)ccc1Cl)c1cc(S(=O)(=O)NCc2ccccc2)ccc1F	.	.	.	.	.	-2.6%
Cc1oc2ccc(O)c(CN3CCCC3)c2c1C(=O)Nc1cccc(Cl)c1C	.	.	.	.	.	8.5%
CCc1ccc(CN2CCC(n3nccc3NC(=O)c3cccc(F)c3)CC2)cc1	-2.4%	-110.2*	-100.5*	.	-1.4%	-4.9%
O=C(COc1ccccc1)N1CCN(S(=O)(=O)Cc2ccccc2)CC1	0.1%	-268.6*	-8.7	-0.8%	-8.2%	3.8%
O=[N+]([O-])c1ccc(Sc2cccc3cccnc23)cc1	-7.2%	-1.2	-3.4	-12.9%	?	-1.0%
NC(=O)c1ccccc1NC(=O)NC1CCCCC1	-0.9%	-3.2	-71.4*	9.5%	?	4.4%
Cc1ccc(CNC(=O)Cn2c(=O)n(-c3ccc(Cl)cc3)c(=O)c3c(C)c(C)sc32)cc1	.	.	.	.	.	-6.0%
NC(=O)c1cc2ccc(O)cc2oc1=NCc1ccccc1	11.9µM*	-22.0	9.8	3.0%	?	-13.9%
C=CCC[C@H](Cc1ccc(F)cc1)C(=O)OC[C@@H](NC(=O)[C@@H](CC=C)CC(=O)N[C@@H](CO)Cc1ccccc1)C(C)(C)C	-0.9%	-100.0*	-17.4	.	.	11.8%
Cc1cc(C)c(NC(=O)CN2C(=O)c3cccnc3Oc3ccc(C)cc32)c(C)c1	.	.	.	.	.	6.8%
CCc1ccc(OCc2nnc(-c3ccccc3Br)o2)cc1	29.9µM*	8.6	5.3	.	.	-6.9%
COc1ccc2cc1Oc1ccc(cc1)CC1c3cc(c(OC)cc3CCN1C)Oc1c(OC)c(OC)c(OC)c3c1C(C2)N(C)CC3 (stereo unspecified)	.	.	.	?	.	44.7µM*
CC(C)(C)c1ccc(Cn2c(=N)n(CC(O)c3ccco3)c3ccccc32)cc1 (stereo unspecified)	2.7%	-84.8*	?	-1.8%	4.3%	-12.3%
Cc1ccccc1C(=O)c1cccn1CC(=O)O	-11.6%	-4.3	-7.4	0.0%	0.6%	-13.5%
CCOc1ccc(CCNc2ncnc3onc(-c4ccc(F)cc4)c23)cc1OCC	.	.	.	.	.	5.0%
CCCCCCc1cc2cc(C(=O)NC)c(=N)oc2cc1O	3.36µM*	-2.0	1.4	3.8%	-2.2%	-2.0%
CCc1ccc2nc(N3CCN(C(=O)c4ccco4)CC3)sc2c1	.	.	.	.	.	6.1%
O=C(O)CCN1C(=O)/C(=C\c2ccc(OCc3ccccc3)c(OCc3ccccc3)c2)SC1=S	-20.7%	-1.9	4.8	.	1.7%	-22.7%
CCc1ccccc1OCCOc1ccc(C)cc1OC	2.99µM*	-4.4	-3.2	29.1%	-5.6%	-19.3%
SMILES	PLK1 PBD inh	hERG WT inh	KCNH2 3.1 inh	CBFb RUNX1 block	MBNL1 CUG block	VDR inhibitor
Cc1ccc(-c2cn3nc(N4CCCC(C(=O)Nc5ccc(F)cc5)C4)sc3n2)cc1 (stereo unspecified)	.	.	.	.	.	15.4%
C[C@@H]1CN([C@@H](C)CO)C(=O)CCCn2nncc2CO[C@H]1CN(C)C(=O)Nc1ccc2c(c1)OCO2	7.3%	-12.9	9.8	.	.	.
CCn1c(N2CCN(Cc3ccc([N+](=O)[O-])cc3)CC2)nc2ccccc21	-1.9%	-86.8*	-94.1*	.	?	-7.5%
O=C(O)C(=Cc1ccncc1)c1cccc2ccccc12	-5.7%	-2.1	-3.0	.	.	.
O=C(Cn1c(-c2cccs2)cc2cc(F)ccc21)NCCc1ccc(Cl)cc1	.	.	.	.	.	-12.2%
C=CCn1c(SCC(=O)N(C(C)CC)C2CCS(=O)(=O)C2)nc2ccccc2c1=O (stereo unspecified)	-9.2%	-32.6	-87.5*	.	.	-0.5%
N#Cc1c(SCC(=O)Nc2nc3ccccc3s2)sc2c(O)cc(=O)[nH]c12	23.8µM*	-2.7	-4.9	.	.	-11.6%
CCCCCCC1(C)NC(c2ccc3c(c2)OCO3)=CC(c2cc(Br)ccc2O)N1 (stereo unspecified)	.	.	.	.	.	-2.0%
CCCCCCNC(=O)c1cc(-c2ccco2)nc2ccccc12	26.7µM*	-0.7	1.9	0.1%	7.2%	?
COc1ccc(C(CCNC(C)c2ccccc2)c2ccc(F)cc2)cc1 (stereo unspecified)	-11.3%	-75.7*	-2.4	4.3%	-2.9%	-13.0%
COc1cccc(OC)c1C(=O)OCC(=O)N(C)c1ccccc1	26.7µM*	-19.8	-5.9	.	-7.9%	?
CCOC(=O)c1ccc(NC(=O)CSc2nccn2C)cc1	-14.2%	-5.2	-12.5	-5.5%	0.0%	-3.4%
Cc1ccc(OCCn2nnc3sc4c(c3c2=O)CCC(C)C4)cc1 (stereo unspecified)	.	.	.	.	.	-0.5%
CC(C)Cn1c(=O)c2ccccc2n2c(CCC(=O)NCc3ccccc3Cl)nnc12	.	.	.	.	.	12.6%
COc1ccc(C2=Nn3c(nnc3-c3cc(OC)ccc3OC)SC2)cc1	.	.	.	-7.4%	.	.
CCc1c(C)nc(SCc2nc(-c3ccccc3C)no2)[nH]c1=O	.	.	.	.	.	-3.0%
Cc1ccc(-n2nnnc2C(Cl)c2nnnn2-c2ccc(C)cc2)cc1	?	0.8	5.7	3.0%	-0.9%	25.1µM*
O=C(Nc1cccc(-c2cccc(Cl)c2)c1)C1CCN(Cc2ccccn2)CC1	-1.0%	?	-72.2*	.	-3.3%	9.7%
C=CCc1cccc2cc(C(=O)Nc3ccccc3C(=O)O)c(=O)oc12	11.9µM*	-3.2	23.9	-7.9%	16.2%	3.4%
Cc1ccc2[nH]c(=S)cc(C)c2c1	5.97µM*	1.9	9.6	5.9%	83.0%	-22.5%
CN(C(=O)COC(=O)c1ccccc1C(=O)N(C)c1ccccc1)c1ccccc1	-12.9%	-9.6	20.9	.	-6.7%	1.3%
CCOC(=O)c1sc2nc3n(c(=O)c2c1C)CCC(C)CC3 (stereo unspecified)	29.9µM*	-11.4	6.1	4.5%	4.9%	-16.7%
O=C1CCCC2=C1C(c1ccco1)Nc1ccc3ccccc3c12 (stereo unspecified)	23.8µM*	-11.1	5.9	.	?	6.9%
